Results published in PubChem BioAssay (Tox21).
Results filed as inconclusive are left out. Active and inactive are the calls of the source. Unless noted, calls follow the shape of the full dose curve.

Key:
[1] = Nuclear factor erythroid 2-related factor 2/antioxidant responsive element (Nrf2/ARE) small molecule agonists: qHTS cell viability counter screen in human keratinocytes (AID 1919968; active = well fitted curve in the direction sought with a large enough effect in the repeat runs; an effect the other way counts as inactive or inconclusive; also: nearly all actives have a fitted effect of over 55% in size)
Summary of the method: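 Cells of the KeratinoSens line were plated at 1,500 per well and left for 5 h before compound transfer from DMSO stocks. After a 23 h incubation (37 C, 5% CO2), CellTiter-Fluor was added. Signal was taken as fluorescence intensity 1 h later.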

[2] = Nuclear factor erythroid 2-related factor 2/antioxidant responsive element (Nrf2/ARE) small molecule agonists: luciferase reporter gene qHTS assay in human keratinocytes (AID 1919969); also: nearly all actives have a fitted effect of over 35% in size; also: potency is read from the fitted curve at half-maximal effect
[3] = target: Gonadotropin-releasing hormone receptor (Homo sapiens) (UniProt P30968); assay: Human gonadotropin-releasing hormone receptor (GnRHR) small molecule agonists, calcium flux assay in GnRHR-HEK293 cells (AID 1920063); also: nearly all actives have a fitted effect of over 35% in size
Sequence of Gonadotropin-releasing hormone receptor (Homo sapiens) (P30968 whole entry, looked up): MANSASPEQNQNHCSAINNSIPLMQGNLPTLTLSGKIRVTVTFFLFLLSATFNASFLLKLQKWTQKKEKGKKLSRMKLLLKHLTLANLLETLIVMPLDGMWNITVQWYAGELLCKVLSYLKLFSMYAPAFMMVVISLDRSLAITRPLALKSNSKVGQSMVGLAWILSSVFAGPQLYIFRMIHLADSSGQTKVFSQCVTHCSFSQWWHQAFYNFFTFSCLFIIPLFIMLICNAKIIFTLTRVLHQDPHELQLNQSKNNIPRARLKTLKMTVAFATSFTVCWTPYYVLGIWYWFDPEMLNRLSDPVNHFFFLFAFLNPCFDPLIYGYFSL
Summary of the method: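 Compounds dissolved in DMSO are pin-transferred onto dye-loaded GnRHR-HEK293 cells, which were seeded 18 h before at 37 C/5% CO2. Calcium signal is read as fluorescence intensity at 1 s intervals for 3 min.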

[4] = target: KiSS-1 receptor (Homo sapiens) (UniProt Q969F8); assay: Human kisspeptin (KISS1R) small molecule agonists, calcium flux assay in KISS1R-HEK293 cells (AID 1920064; active = well fitted curve in the direction sought with a large enough effect in the repeat runs; an effect the other way counts as inactive or inconclusive)
Sequence of KiSS-1 receptor (Homo sapiens) (Q969F8 whole entry, looked up): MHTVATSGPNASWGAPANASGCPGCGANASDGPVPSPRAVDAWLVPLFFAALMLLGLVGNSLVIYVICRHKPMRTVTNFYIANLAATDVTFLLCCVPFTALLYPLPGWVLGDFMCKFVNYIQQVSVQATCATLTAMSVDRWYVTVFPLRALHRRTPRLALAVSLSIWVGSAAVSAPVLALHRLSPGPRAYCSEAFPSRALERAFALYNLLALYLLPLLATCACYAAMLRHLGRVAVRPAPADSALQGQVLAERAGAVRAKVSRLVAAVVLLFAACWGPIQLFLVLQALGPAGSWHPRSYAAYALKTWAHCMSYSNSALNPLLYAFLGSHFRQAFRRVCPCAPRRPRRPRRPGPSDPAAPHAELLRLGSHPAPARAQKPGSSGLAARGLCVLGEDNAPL
Summary of the method: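 Cell line: HEK293, stable human KISS1R. Dye loading 1 h at 37 C after 18 h culture. Read: kinetic fluorescence, 480/540 nm, 3 min at 1 s intervals.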

[5] = G protein-coupled receptor (GPCR) small molecule agonists, calcium flux assay: HEK293 wild type cell line counter screen (AID 1920065)
Summary of the method: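 Tox21 10K compounds, 15 concentrations each in triplicate, pin-transferred in DMSO onto dye-loaded cells; kinetic read at 480/540 nm for 3 min, 1 s intervals.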

[6] = p53 small molecule agonists, cell-based qHTS assay with human liver microsomes (AID 1963577);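 also: p53 response element beta-lactamase reporter cells with liver microsomes plus NADPH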
Summary of the method: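 16 h, 37 C exposure of p53RE-bla cells to compounds with human liver microsomes and NADPH (0.5 mg/mL final each); detection via LiveBLAzer mixture, 2 h dark at room temperature.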

[7] = p53 small molecule agonists, cell-based qHTS assay with rat liver microsomes (AID 1963578)
Summary of the method: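 With rat liver microsomes and NADPH present (0.5 mg/mL final each), p53RE-bla cells are treated with compound for 16 h at 37 C. LiveBLAzer detection mixture is then applied for 2 h at room temperature in the dark.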

[8] = p53 small molecule agonists, cell-based qHTS assay with human liver microsomes: qHTS cell viability counter screen (AID 1963579); also: nearly all actives have a fitted effect of over 45% in size
Summary of the method: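 In this multiplexed counter screen, the reporter plates were subsequently treated with CellTiter-Glo so that cell viability, reflected by luminescence, could be recorded for p53RE-bla cells dosed 16 h with compounds under microsomal activation (HLM and NADPH).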

[9] = p53 small molecule agonists, cell-based qHTS assay with rat liver microsomes: qHTS cell viability counter screen (AID 1963580); also: nearly all actives have a fitted effect of over 45% in size
Summary of the method: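 After the beta-lactamase ratio was read, CellTiter-Glo was added to the same wells and luminescence measured at 30 min; cells had been treated 16 h at 37 C with compounds, rat liver microsomes and NADPH (0.5 mg/mL final each).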

[10] = p53 small molecule agonists, cell-based qHTS assay: qHTS cell viability counter screen (AID 1963581); also: nearly all actives have a fitted effect of over 45% in size
Summary of the method: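 ATP content measured by luminescence in HCT-116 p53RE-bla cells treated 16 h at 37 C, same wells as the reporter screen.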

[11] = p53 small molecule agonists, cell-based qHTS assay (AID 1963582; active = well fitted activation curve with a large enough effect in the signal ratio in the repeat runs, not every such curve was filed as active; the % refers to the signal ratio)
Summary of the method: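 16 h compound exposure (37 C) of p53 response element–bla cells, preceded by 5 h recovery at 37 C/5% CO2; read-out via LiveBLAzer B/G FRET substrate, 2 h RT, fluorescence intensity.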

[12] = target: 5-hydroxytryptamine receptor 2A (Homo sapiens) (UniProt P28223); assay: 5-hydroxytryptamine receptor 2A (HTR2A) small molecule antagonists, cell-based qHTS assay (AID 1963586); also: nearly all actives have a fitted effect of over 45% in size
Sequence of 5-hydroxytryptamine receptor 2A (Homo sapiens) (P28223 whole entry, looked up): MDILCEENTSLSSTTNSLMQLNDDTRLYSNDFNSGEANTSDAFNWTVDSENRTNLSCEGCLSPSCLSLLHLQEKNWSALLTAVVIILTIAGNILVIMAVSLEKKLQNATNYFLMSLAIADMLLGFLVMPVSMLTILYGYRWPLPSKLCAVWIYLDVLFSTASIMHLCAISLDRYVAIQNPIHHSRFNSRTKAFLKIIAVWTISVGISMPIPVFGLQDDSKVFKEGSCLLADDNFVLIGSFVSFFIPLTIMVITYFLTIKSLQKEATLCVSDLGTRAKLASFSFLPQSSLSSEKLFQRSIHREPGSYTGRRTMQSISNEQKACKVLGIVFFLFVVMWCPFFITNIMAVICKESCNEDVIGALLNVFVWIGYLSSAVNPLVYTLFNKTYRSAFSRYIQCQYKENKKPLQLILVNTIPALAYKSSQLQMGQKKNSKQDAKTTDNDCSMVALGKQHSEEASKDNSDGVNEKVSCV
Summary of the method: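 CHO cells stably expressing human HTR2A were plated for 18 h at 37 C, then loaded with calcium dye for 1 h. Compounds were preincubated 5 min at room temperature before DOI (4 nM solution) was added. Kinetic fluorescence was read for 3 min.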

[13] = target: 5-hydroxytryptamine receptor 2A (Homo sapiens) (UniProt P28223); assay: 5-hydroxytryptamine receptor 2A (HTR2A) small molecule agonists, cell-based qHTS assay (AID 1963587); also: nearly all actives have a fitted effect of over 30% in size
Summary of the method: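 CHO cells stably expressing human HTR2A, plated 18 h, loaded with calcium dye 1 h at 37 C. Agonist mode: compounds added and intracellular calcium fluorescence recorded kinetically for 2 min at 1 sec intervals.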

[14] = target: Muscarinic acetylcholine receptor M1 (Homo sapiens) (UniProt P11229); assay: Cholinergic receptor muscarinic 1 (CHRM1) small molecule antagonists, cell-based qHTS assay (AID 1963588); also: nearly all actives have a fitted effect of over 40% in size
Sequence of Muscarinic acetylcholine receptor M1 (Homo sapiens) (P11229 whole entry, looked up): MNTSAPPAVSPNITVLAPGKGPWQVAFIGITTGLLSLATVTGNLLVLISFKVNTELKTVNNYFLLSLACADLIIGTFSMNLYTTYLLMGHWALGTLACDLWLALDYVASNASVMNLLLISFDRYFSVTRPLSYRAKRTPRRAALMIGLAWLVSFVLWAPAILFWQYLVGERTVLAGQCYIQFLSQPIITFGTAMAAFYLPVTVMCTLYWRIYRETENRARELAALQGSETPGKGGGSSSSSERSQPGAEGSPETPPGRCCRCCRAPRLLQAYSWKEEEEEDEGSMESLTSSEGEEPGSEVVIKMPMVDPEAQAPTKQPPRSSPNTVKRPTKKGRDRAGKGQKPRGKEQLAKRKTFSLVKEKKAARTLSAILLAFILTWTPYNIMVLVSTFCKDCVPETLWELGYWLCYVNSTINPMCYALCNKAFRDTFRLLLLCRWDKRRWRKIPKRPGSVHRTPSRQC
Summary of the method: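 Compounds were tested at 15 concentrations in three independent runs. Dye-loaded CHRM1-CHO cells were exposed 5 min at room temperature before stimulation by acetylcholine added at 50nM. Intracellular calcium was read kinetically on FDSS for 3 min.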

[15] = target: Muscarinic acetylcholine receptor M1 (Homo sapiens) (UniProt P11229); assay: Cholinergic receptor muscarinic 1 (CHRM1) small molecule agonists, cell-based qHTS assay (AID 1963589); also: nearly all actives have a fitted effect of over 35% in size
Summary of the method: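 Homogeneous fluorescence calcium flux, agonist mode. Human M1-expressing CHO cells; compound dosed at 15 concentrations, three independent runs; signal sampled every 1 sec.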

[16] = cAMP Responsive Elements (CRE) small molecule agonists, cell-based qHTS assay (AID 1963590)
Summary of the method: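 HEK 293T cells stably bearing CRE-bla were plated at 2,000 cells per well and rested 18 h. Compounds, positive controls or DMSO were added for 3 h at 37 C. LiveBLAzer B/G substrate was then loaded for 2 h at room temperature.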

[17] = cAMP Responsive Elements (CRE) small molecule antagonists, cell-based qHTS assay (AID 1963591; active = well fitted inhibition curve with a large enough effect in the signal ratio in the repeat runs, not every such curve was filed as active; the % refers to the signal ratio)
Summary of the method: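 First, CRE-bla HEK293T cells settled 18 h at 37 C. Next, compound and 0.25 uM final NKH477 were applied for 3 h. Last, LiveBLAzer B/G substrate was loaded for 2 h at room temperature.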

[18] = target: Beta-2 adrenergic receptor (Homo sapiens) (UniProt P07550); assay: Adrenergic beta2 receptor (ADRB2) small molecule antagonists, cell-based qHTS assay (AID 1963592); also: series mostly up to about 92 µM; nearly all actives have a fitted effect of over 50% in size
Sequence of Beta-2 adrenergic receptor (Homo sapiens) (P07550 whole entry, looked up): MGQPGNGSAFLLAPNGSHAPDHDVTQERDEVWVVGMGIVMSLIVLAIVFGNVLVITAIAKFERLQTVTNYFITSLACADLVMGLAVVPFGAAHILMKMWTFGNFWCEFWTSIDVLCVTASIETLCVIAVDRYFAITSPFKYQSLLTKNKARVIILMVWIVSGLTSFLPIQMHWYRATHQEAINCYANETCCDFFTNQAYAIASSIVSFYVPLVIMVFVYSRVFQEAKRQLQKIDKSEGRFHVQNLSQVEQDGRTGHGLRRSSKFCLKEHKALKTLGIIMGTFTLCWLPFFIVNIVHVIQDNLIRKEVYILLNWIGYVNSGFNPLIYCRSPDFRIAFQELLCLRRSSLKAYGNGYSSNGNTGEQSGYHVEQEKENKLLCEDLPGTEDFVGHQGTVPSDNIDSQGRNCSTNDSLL
Summary of the method: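 Assay format: CHO-ADRB2 cells, 18-20hr seeding at 37C/5% CO2, then compound plus 1nM isoproterenol agonist mix for 0.5hr RT. Homogeneous time-resolved fluorescence cAMP detection after 1hr, expressed as 665/615 nm ratio.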

[19] = target: D(2) dopamine receptor (Homo sapiens) (UniProt P14416); assay: Dopamine D2 receptor (DRD2) small molecule agonists, cell-based qHTS assay (AID 1963594); also: nearly all actives have a fitted effect of over 35% in size
Sequence of D(2) dopamine receptor (Homo sapiens) (P14416 whole entry, looked up): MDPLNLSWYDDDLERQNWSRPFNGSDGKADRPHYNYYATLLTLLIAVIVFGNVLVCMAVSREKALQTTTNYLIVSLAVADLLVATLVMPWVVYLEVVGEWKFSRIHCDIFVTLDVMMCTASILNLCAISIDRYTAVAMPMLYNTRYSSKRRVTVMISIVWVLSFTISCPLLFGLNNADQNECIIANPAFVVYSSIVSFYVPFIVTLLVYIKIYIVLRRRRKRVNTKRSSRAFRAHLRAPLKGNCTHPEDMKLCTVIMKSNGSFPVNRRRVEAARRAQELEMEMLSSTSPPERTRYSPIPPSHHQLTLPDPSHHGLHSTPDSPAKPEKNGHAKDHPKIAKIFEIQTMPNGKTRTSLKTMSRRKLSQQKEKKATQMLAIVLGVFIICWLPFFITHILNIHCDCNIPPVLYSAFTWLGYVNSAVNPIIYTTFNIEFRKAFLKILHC
Summary of the method: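 HEK293 cells stably expressing human DRD2, pre-treated with PDE inhibitor Ro20-1724 (0.1 mM final) and compound 10 min at room temperature, then stimulated with NKH477 (200nM […]) for 30 min. cAMP read by HTRF (665/620 nm).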

[20] = target: D(2) dopamine receptor (Homo sapiens) (UniProt P14416); assay: Dopamine D2 receptor (DRD2) small molecule antagonists, cell-based qHTS assay (AID 1963595; active = well fitted inhibition curve with a large enough effect in the signal ratio in the repeat runs, with a control signal flat; the % refers to the signal ratio)
Summary of the method: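 Readout: HTRF cAMP, cAMP-d2 competing with cellular cAMP for anti-cAMP cryptate, read after 1 h. Cells: DRD2-HEK293. Conditions: 0.1 mM Ro20-1724, 12 nM quinpirole, 200 nM NKH477, 30 min RT.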

Measured: Potency

CCCC(=O)C(C)=O
inactive: [1] | [2] | [3] | [4] | [5] | [6] | [7] | [8] | [9] | [10] | [11] | [12] | [13] | [14] | [15] | [16] | [17] | [18] | [19] | [20]

CC/C=C\CC1=C(C)CCC1=O
inactive: [1] | [2] | [3] | [4] | [5] | [6] | [7] | [8] | [9] | [10] | [11] | [12] | [13] | [14] | [15] | [16] | [17] | [18] | [19] | [20]

CCOC(=O)[C@H](CCc1ccccc1)N[C@@H](C)C(=O)N1C(=O)N(C)C[C@H]1C(=O)O
inactive: [1] | [2] | [3] | [4] | [5] | [6] | [7] | [8] | [9] | [10] | [11] | [12] | [13] | [14] | [15] | [16] | [17] | [18] | [19] | [20]

CC(C)(C)c1ccc(C(=O)CCCCl)cc1
inactive: [1] | [3] | [4] | [5] | [6] | [7] | [8] | [9] | [10] | [11] | [12] | [13] | [14] | [15] | [16] | [17] | [18] | [19] | [20]
active: [2] 23.7 µM

CC(C)(O)C(=O)c1ccc(OCCO)cc1
inactive: [1] | [2] | [3] | [4] | [5] | [6] | [7] | [8] | [9] | [10] | [11] | [12] | [13] | [14] | [15] | [16] | [17] | [18] | [19] | [20]

Nc1ccc([N+](=O)[O-])c(C(F)(F)F)c1
inactive: [1] | [2] | [3] | [4] | [5] | [6] | [7] | [8] | [9] | [10] | [11] | [12] | [13] | [14] | [15] | [16] | [17] | [18] | [19] | [20]

O=C(Cl)c1ccc(C(=O)Cl)cc1
inactive: [1] | [2] | [3] | [4] | [5] | [6] | [7] | [8] | [9] | [10] | [11] | [12] | [13] | [14] | [15] | [16] | [17] | [18] | [19] | [20]

C[Si]1(C)O[Si](C)(C)O[Si](C)(C)O[Si](C)(C)O[Si](C)(C)O1
inactive: [1] | [2] | [3] | [4] | [5] | [6] | [7] | [8] | [9] | [10] | [11] | [12] | [13] | [14] | [15] | [16] | [17] | [18] | [19] | [20]

CC(C)CCCC(C)CCCC(C)CCCCC(C)CCCC(C)CCCC(C)C (stereo not given)
inactive: [1] | [2] | [3] | [4] | [5] | [6] | [7] | [8] | [9] | [10] | [11] | [12] | [13] | [14] | [15] | [16] | [17] | [18] | [19] | [20]

C=C(C)C(=O)OCCCCCCCCCCCCC
inactive: [1] | [2] | [3] | [4] | [5] | [6] | [7] | [8] | [9] | [10] | [11] | [12] | [13] | [14] | [15] | [16] | [17] | [18] | [19] | [20]

COc1cccc(OC)c1O
inactive: [1] | [2] | [3] | [4] | [5] | [6] | [7] | [8] | [9] | [10] | [11] | [12] | [13] | [14] | [15] | [16] | [17] | [18] | [19] | [20]

CC(C)CC(=O)OCc1ccccc1
inactive: [1] | [2] | [3] | [4] | [5] | [6] | [7] | [8] | [9] | [10] | [11] | [12] | [13] | [14] | [15] | [16] | [17] | [18] | [19] | [20]

O=C(O)c1ccccc1OP(=O)(O)O
inactive: [1] | [2] | [3] | [4] | [5] | [6] | [7] | [8] | [9] | [10] | [11] | [12] | [13] | [14] | [15] | [16] | [17] | [18] | [19] | [20]

OCCCCCCCl
inactive: [1] | [2] | [3] | [4] | [5] | [6] | [7] | [8] | [9] | [10] | [11] | [12] | [13] | [14] | [15] | [16] | [17] | [18] | [19] | [20]

Fc1ccccc1-c1ccccc1
inactive: [1] | [2] | [3] | [4] | [5] | [6] | [7] | [8] | [9] | [10] | [11] | [12] | [13] | [14] | [15] | [16] | [17] | [18] | [19] | [20]

CCCCCC1CCCC(=O)O1 (stereo not given)
inactive: [1] | [2] | [3] | [4] | [5] | [6] | [7] | [8] | [9] | [10] | [11] | [12] | [13] | [14] | [15] | [16] | [17] | [18] | [19] | [20]

CCCCCC1CCC(=O)O1 (stereo not given)
inactive: [1] | [2] | [3] | [4] | [5] | [6] | [7] | [8] | [9] | [10] | [11] | [12] | [13] | [14] | [15] | [16] | [17] | [18] | [19] | [20]

COc1cc2c(Nc3ccc(Br)cc3F)ncnc2cc1OCC1CCN(C)CC1
inactive: [1] | [2] | [3] | [4] | [5] | [6] | [7] | [8] | [9] | [10] | [11] | [12] | [13] | [14] | [15] | [16] | [17] | [18] | [19] | [20]

C[C@H]1C[C@@H](O)CC(C)(C)C1
inactive: [1] | [2] | [3] | [4] | [5] | [6] | [7] | [8] | [9] | [10] | [11] | [12] | [13] | [14] | [15] | [16] | [17] | [18] | [19] | [20]
